# In PubChem BioAssay AID1745856 (National Center for Advancing Translational Sciences (NCATS), 2022):
# In all, about 120,000 compounds went through this assay and about 270 (0.23%) were called active. Where a call stands in place of a potency, no number is given. Roughly 5% stayed inconclusive and do not appear here. Calls come from the whole dose curve. Only a selection was taken, and actives are over-represented in it overall.
# Experiment: Primary qHTS Assay for Foot and Mouth Disease Virus Antivirals against NCGC Sytravon and CBC Compound Libraries: Firefly Luciferase Signal; note: nearly all actives have a fitted effect of over 60% in size
# Conditions: FMDV antiviral cell assay; series mostly up to 57.5 µM
# Potency is the fitted concentration of half-maximal effect.
row,Structure (SMILES),Potency
1,O=C(c1cccs1)c1cn(CCOc2ccc(Cl)cc2)c2ccccc12,inactive
2,Cc1ccc(NC(=O)C(Sc2ccccc2)c2ccccc2)cc1C (stereo not drawn),inactive
3,CCOc1cc(/C=C2\NC(=O)NC2=O)cc(Br)c1OCc1cccc2ccccc12,inactive
4,CCN(CC)C(=O)Oc1ccc2c(C)c(-c3ccccc3)c(=O)oc2c1,inactive
5,CC1CCC(NC(=O)c2ccccc2SCC#N)CC1 (stereo not drawn),inactive
6,COc1ccc(-c2csc3c2NC(=O)CC3c2ccc(OCC(N)=O)c(OC)c2)cc1 (stereo not drawn),3.98 µM (active)
7,CCCCCNC(=O)CCc1c[nH]c2ccccc12,inactive
8,CCS(=O)(=O)N1CCc2cc(C(=O)CSc3ccc(Cl)cc3)ccc21,inactive
9,CC(=O)N1CCN(c2c([N+](=O)[O-])cnc3ccc(Br)cc23)CC1,inactive
10,CCOCCn1c(NCCCOC)nc2c1c(=O)[nH]c(=O)n2C,inactive
11,CCN(CC)C(=O)c1sc2nc(C(C)(C)C)nc(C)c2c1C,inactive
12,O=C(NCc1coc(-c2cccs2)n1)c1ccc(C(F)(F)F)cc1,inactive
13,Nc1nccnc1C(=O)Nc1cccc(NC(=O)c2ccncc2)c1,inactive
14,Cc1nc2cc(NC(C)C(=O)Nc3ccccc3F)ccc2o1 (stereo not drawn),inactive
15,Cc1ccc(C)c(COC(=O)c2ccc3c(c2)NC(=O)CS3)c1,inactive
16,CCN(C(=O)CSc1nc(-c2ccccc2Cl)nc2cc(=O)[nH]n12)c1ccccc1,inactive
17,COc1ccc(C(=O)COC(=O)Cc2c(Cl)cccc2Cl)c(OC)c1,inactive
18,NC(=O)Cn1nc(-c2cccc([N+](=O)[O-])c2)c2ccccc2c1=O,inactive
19,Cc1cnc(NC(=O)c2nc(C)n(-c3ccc(F)cc3)n2)s1,inactive
20,Cc1cc(C)c2c(c1)/C(=N/Nc1nc3ccccc3[nH]1)CCC2,4.47 µM (active)
21,CC1CCC(=NNC(=S)NC2CCCCC2)CC1 (stereo not drawn),inactive
22,CCCOc1ccc(NC(=O)COc2cccc(C)c2C)c2cccnc12,inactive
23,CCC(CC)NC(=O)COC(=O)c1ccc(C)c(C)c1,inactive
24,CC(Sc1nc2ccccc2n1C)C(=O)NCc1ccc2c(c1)OCO2 (stereo not drawn),inactive
25,COc1ccc(-c2cc(C(=O)NC3CC(C)(C)NC(C)(C)C3)c3ccccc3n2)cc1OC,inactive
26,CCCCN(C)C(=O)C1CCC(Cn2c(=O)c3sccc3n(Cc3ccccc3)c2=O)CC1 (stereo not drawn),inactive

row,Structure (SMILES),Potency
1,Cc1nc(-c2ccc(F)cc2)sc1C(=O)N[C@H](C(=O)O)C(C)C,inactive
2,O=C1CC(c2cccc(Br)c2)c2c(n3c(nc4ccccc43)[nH]c2=O)N1 (stereo not drawn),inactive
3,CCC(C)n1cc(/C=C2\NC(=O)N(CC)C2=O)c2ccccc21 (stereo not drawn),inactive
4,COc1ccc(/C(=N/OC(=O)c2cccc(F)c2)c2nccc3cc(OC)c(OC)cc23)cc1OC,inactive
5,COc1ccc2c(C)c(CC(=O)Nc3nnc(C(C)C)s3)c(=O)oc2c1OC,inactive
6,O=c1[nH]c(=O)n(CCc2ccccc2)c2nccc(-c3ccc(Cl)cc3)c12,inactive
7,O=C(CSc1nc2ncccc2c(=O)n1-c1ccccc1)NC(=O)NC1CC1,inactive
8,CCOc1ccc(N(Cc2ccccc2)C(=O)c2nc(S(C)(=O)=O)ncc2Cl)cc1,22.4 µM (active)
9,CC1CCCCN1C(=O)CSc1nc2ccccc2n1CCC#N (stereo not drawn),inactive
10,Cc1cc(=O)oc2c(C)c(OCC(=O)NCCc3ccc(S(N)(=O)=O)cc3)ccc12,inactive
11,CCOc1ccccc1OCC(=O)Nc1cccc2ncccc12,8.91 µM (active)
12,CC1CCN(C(=O)c2cccnc2-c2nc3ccccc3s2)CC1,inactive
13,Cc1ccc2c(Cl)cc(Cl)c(OCC(=O)N3CCCCCC3)c2n1,inactive
14,COc1ccc(/C=C2\CCc3ccccc3C2=O)cc1Br,inactive
15,CC(C)C(C#CC(O)(c1ccccc1)c1ccccc1)N(C)C (stereo not drawn),inactive
16,COc1ccc(NC(=O)CSCc2cc(=O)n3cc(C)ccc3n2)cc1Cl,inactive
17,Cc1ccc(-c2cc(C(=O)N3CCCCCC3)c3ccccc3n2)o1,inactive
18,COc1ccc(-c2csc(Nc3cccc(C)n3)n2)cc1OC,inactive
19,COc1cccc(CNC(=O)COC(=O)c2c(F)cccc2F)c1,inactive
20,CCC1CCCCN1S(=O)(=O)c1ccc(NC(=O)c2cc(-c3ccc(OC)cc3)on2)cc1 (stereo not drawn),inactive
21,COc1ccc(-c2noc(-c3cccc(OCC(=O)N4CCCC4)c3)n2)cc1,inactive
22,Cc1ccsc1CNC(=O)CCc1ccc(F)c(F)c1,inactive
23,CCCNC(=O)NCc1nc(-c2ccc(OC)cc2)oc1C,inactive
24,Cc1cccc(C)c1NC(=O)CN(C)CC(=O)NC(=O)NCc1ccccc1,inactive
25,O=S(=O)(c1ccc(Sc2nnnn2C2CCCC2)nc1)N1CCOCC1,inactive
26,Cc1cccc(N(C)C(=O)Cn2nc(Cc3cccnc3)c3ccccc3c2=O)c1,inactive

row,Structure (SMILES),Potency
1,Cc1ccccc1NC(=O)Cn1cc(C(=O)c2cccs2)c2ccccc21,inactive
2,COc1ccc(NC(C)=O)cc1S(=O)(=O)NC(c1ccc(F)cc1)c1cccs1 (stereo not drawn),inactive
3,CCCCCNC(=O)N(C)Cc1ccc(C(=O)OC)cc1,inactive
4,O=C(CC12CC3CC(CC(C3)C1)C2)OCC(=O)c1ccc2c(c1)OCO2,inactive
5,Cc1cccc(-c2nc3cc(NC(=O)CC(C)C)ccc3o2)c1,inactive
6,Cc1cc(SCC(=O)NC(=O)NCC(C)C)nc2ccccc12,inactive
7,CCOC(=O)CSCc1cccc(Cl)c1,inactive
8,O=C(O)c1c(F)c(F)c(F)c(F)c1-c1ccccc1,inactive
9,Cc1nc2ccc(C)c(C)c2s1,inactive
10,Cc1cccc(C)c1Nc1nc(-c2ccccc2)cs1,inactive
11,O=C(CCc1nc2ccccc2s1)NC1CCCCCC1,inactive
12,COc1cc(NC(=O)C2CCCN2C(=O)C23CC4CC(CC(C4)C2)C3)c(OC)cc1Cl (stereo not drawn),inactive
13,Cc1ccc2nc(-c3ccccn3)cc(C(=O)O)c2c1,inactive
14,CCc1ccc(Nc2nc3ccccc3nc2NS(=O)(=O)c2ccc(F)cc2)cc1,inactive
15,COc1ccc(CN(C(=O)COc2ccc(C)cc2)c2ccccn2)cc1OC,inactive
16,Cn1nc(C(=O)NCCc2ccc(F)cc2)c2ccccc2c1=O,inactive
17,Cc1ccccc1C(C)N (stereo not drawn),inactive
18,O=C(NC1CC1)C(Sc1c(Cl)cccc1Cl)c1ccccc1 (stereo not drawn),inactive
19,COCCN(CCOC)C(=O)Cc1n[nH]c(=O)c2ccccc12,inactive
20,COCCCNC(=O)Cc1c(C)c2ccc(OC(C)=O)c(OC(C)=O)c2oc1=O,inactive
21,COc1cc(NC(=O)Cn2c3c(c(=O)n2-c2ccccc2)Cc2cc(Cl)ccc2O3)cc(OC)c1,inactive
22,O=C(NCc1ccc(F)cc1)c1cc(S(=O)(=O)C2CCS(=O)(=O)C2)ccc1F (stereo not drawn),inactive
23,CCOc1ccc(OCC(=O)NCCc2c[nH]c3ccccc23)cc1,inactive
24,CC1CCn2c(nc3cc(C(=O)N4CCN(c5ccccc5)CC4)ccc32)C1 (stereo not drawn),inactive
25,COc1c(C)cccc1C(=O)Nc1cccc2ncccc12,inactive
26,C[C@H](NC(=O)C(c1ccccc1)c1ccccc1)C(=O)O,inactive
